The panel holds about 83,000 compounds, 20% with a hit somewhere; the sample as a whole holds those more often.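 Cell lines were cultured in 96-well plates, exposed to a single compound concentration, and assessed for percent growth 48 hours later.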 Calls of active or inactive are those of the source. The calls were made as follows: active = growth percent below 10; inactive = the rest.
Tested on: SW-620 colon
Test: NCI-60 one-dose screen, 48 h (100 = growth as untreated, 0 = no growth, -100 = all killed)
Settings: 10 µM unless noted

Compound | growth
Cc1nn(-c2ccccc2)c(-n2ccnc2)c1/C=N/Nc1nc(-c2ccc(F)cc2)cs1 | 88.4% (inactive)
O=C(Nc1ccc(Br)cc1F)c1cc(Br)ccc1O | 8.55% (active)
O=C(/C=C/c1sc(Cl)nc1Cl)c1ccccc1 | 33% (inactive)
CCCCCCCCCCCCCCCCCC1OCC(COC(=O)O[C@]2(CC)C(=O)OCc3c2cc2n(c3=O)Cc3cc4ccccc4nc3-2)O1 (stereo partly specified) | 57.1% (inactive)
COc1cc2cc(Oc3ccc(NC(=O)Nc4ccc(F)c(C(F)(F)F)c4)cc3)c(C)nc2cc1OCCN1CCOCC1 | 15.5% (inactive)
CCOC(=O)c1nc(Nc2ccc(C(C)=O)cc2)sc1C | 101% (inactive)
COc1ccc(C2CC(c3ccc(Nc4nc(Nc5ccc(F)cc5)nc(Nc5ccc(Cl)cc5)n4)cc3)=NN2C(C)=O)cc1 (stereo unspecified) | 109% (inactive)
CCN(CC)CCNc1nc2ccccc2c2c(=O)c3cc(Cl)ccc3sc12 | 17.2% (inactive)
Cc1ccc(C2CC(c3ccc(Nc4ccnc5cc(Cl)ccc45)cc3)=NN2C=O)cc1 (stereo unspecified) | 68% (inactive)
N/C(=N\c1nc2ccccc2s1)NC(=O)Nc1cccc2ccccc12 | 19.7% (inactive)
O=C(Cc1ccc(F)c(Cl)c1)Nc1cc(C2(C(F)(F)F)CC2)nn1Cc1ccccc1 | 82.7% (inactive)
O=C1CCC(C(=O)NCCNCCNC(=O)C2CCC(=O)N2)N1 (stereo unspecified) | 94.8% (inactive)
C=CCNc1ccc2c3c(cccc13)C(=O)N(N1C(=O)c3cccc4cccc(c34)C1=O)C2=O | 108% (inactive)
NCCCNc1nc2ccccc2c2c(=O)c3cccc(F)c3sc12 | -62.5% (active)
Cc1ccc2sc3c(NCCN)nc4ccccc4c3c(=O)c2c1 | -61.9% (active)
CCCCN(C)N=Nc1ccc(C(N)=O)cc1 | 104% (inactive)
O=C(N/N=C/[C@@H](O)[C@H](O)[C@H](O)CO)c1ccc(NC(=O)c2cccnc2)cc1 | 98.9% (inactive)
CC(=O)CC(c1cccs1)c1c(-c2ccccc2)[nH]c2ccccc12 (stereo unspecified) | 90.4% (inactive)
Cc1oc2nc[nH]c(=O)c2c1C(=O)/C=C/c1ccc(Br)cc1 | 3.84% (active)

Compound | growth
C=C1C(=O)O[C@H]2[C@H]1CC/C(COC(=O)CSCC(=O)OC/C1=C/CC[C@@]3(C)O[C@H]3[C@H]3OC(=O)C(=C)[C@@H]3CC1)=C\CC[C@@]1(C)O[C@@H]21 | -29% (active)
N#Cc1c(-c2ccc(Cl)cc2)nc(NCCO)[nH]c1=O | 112% (inactive)
Cc1cc(-c2cc(C)c(N)cc2C)c(C)cc1N | 100% (inactive)
CCCCCCCCCCCCCCCCCCOc1ccccc1CC(=O)OCC[N+](CC)(CC)CC | 21.6% (inactive)
FC(F)(F)c1cc(Nc2ccc3c(OCCCN4CCOCC4)cccc3n2)ccc1Cl | 1.47% (active)
COc1cc2cc(Oc3ccc(NC(=O)Nc4cccc(C(F)(F)F)c4)cc3)c(C)nc2cc1OCCN1CCOCC1 | 36.9% (inactive)
Cc1nc(NC(=O)COc2ccc(/C=C3\Cc4ccc(Cl)cc4C3=O)cc2)sc1C | 107% (inactive)
CCc1nnc(NC(=O)c2nnn(-c3ccccc3)c2-c2ccco2)s1 | 98.5% (inactive)
COc1cc(C(=O)c2cc(C)c3[nH]c4ccc(C)cc4c3c2C)cc(OC)c1OC | 31.4% (inactive)
O=c1c2cc(F)ccc2sc2c(NCCN3CCOCC3)nc3ccccc3c12 | 42.4% (inactive)
CC(=O)OC[C@H]1OC(Sc2sc(C(=O)c3ccc(Br)cc3)c(N)c2-c2nc3ccccc3s2)[C@H](OC(C)=O)[C@@H](OC(C)=O)[C@H]1OC(C)=O (stereo partly specified) | 104% (inactive)
C[N+]1=C(/C=C/c2ccc(O)c3ncccc23)C(C)(C)c2ccccc21 | 89% (inactive)
CC(C)c1cc(C(C)C)c(S(=O)(=O)Oc2ccc(NC(=O)c3ccc(Cl)cc3)cc2)c(C(C)C)c1 | 21.7% (inactive)
CCOc1c(B(O)O)cccc1-c1nc2ccc3[nH]ncc3c2c2c1CCCC2 | 38.3% (inactive)
CC1=C([Se]CC(OC(=O)[C@@H](CSSC(C)(C)C)NC(=O)OC(C)(C)C)C(=O)NC(C)(C)C)C(=O)c2ccccc2C1=O (stereo partly specified) | -83.3% (active)
CNC(=O)c1[nH]cc(-c2ccccc2)c1-c1cc(OC)c2c(c1OC)OCO2 | 99.9% (inactive)
C=C(C)C1CCC2(C)OC2C1 (stereo unspecified) | 110% (inactive)
CSc1ncccc1C(=O)OCC(=O)Nc1oc(C)c2c(C)n[nH]c(=O)c12 | 105% (inactive)
Oc1ccc(CCl)c2cccnc12 | 41.5% (inactive)

Tested on: MCF7 breast
Test: as above
Settings: 10 µM unless noted

Compound | growth
Cc1nn(-c2ccccc2)c(-n2ccnc2)c1/C=N/Nc1nc(-c2ccc(F)cc2)cs1 | 72.3% (inactive)
O=C(Nc1ccc(Br)cc1F)c1cc(Br)ccc1O | 6% (active)
O=C(/C=C/c1sc(Cl)nc1Cl)c1ccccc1 | 32.8% (inactive)
CCCCCCCCCCCCCCCCCC1OCC(COC(=O)O[C@]2(CC)C(=O)OCc3c2cc2n(c3=O)Cc3cc4ccccc4nc3-2)O1 (stereo partly specified) | 44.4% (inactive)
COc1cc2cc(Oc3ccc(NC(=O)Nc4ccc(F)c(C(F)(F)F)c4)cc3)c(C)nc2cc1OCCN1CCOCC1 | 3.62% (active)
CCOC(=O)c1nc(Nc2ccc(C(C)=O)cc2)sc1C | 92.9% (inactive)
COc1ccc(C2CC(c3ccc(Nc4nc(Nc5ccc(F)cc5)nc(Nc5ccc(Cl)cc5)n4)cc3)=NN2C(C)=O)cc1 (stereo unspecified) | 105% (inactive)
CCN(CC)CCNc1nc2ccccc2c2c(=O)c3cc(Cl)ccc3sc12 | 52.3% (inactive)
Cc1ccc(C2CC(c3ccc(Nc4ccnc5cc(Cl)ccc45)cc3)=NN2C=O)cc1 (stereo unspecified) | 35.2% (inactive)
N/C(=N\c1nc2ccccc2s1)NC(=O)Nc1cccc2ccccc12 | 23.1% (inactive)
O=C(Cc1ccc(F)c(Cl)c1)Nc1cc(C2(C(F)(F)F)CC2)nn1Cc1ccccc1 | 81% (inactive)
O=C1CCC(C(=O)NCCNCCNC(=O)C2CCC(=O)N2)N1 (stereo unspecified) | 98.3% (inactive)
C=CCNc1ccc2c3c(cccc13)C(=O)N(N1C(=O)c3cccc4cccc(c34)C1=O)C2=O | 87.4% (inactive)
NCCCNc1nc2ccccc2c2c(=O)c3cccc(F)c3sc12 | 19.9% (inactive)
Cc1ccc2sc3c(NCCN)nc4ccccc4c3c(=O)c2c1 | 47.9% (inactive)
CCCCN(C)N=Nc1ccc(C(N)=O)cc1 | 94% (inactive)
O=C(N/N=C/[C@@H](O)[C@H](O)[C@H](O)CO)c1ccc(NC(=O)c2cccnc2)cc1 | 92.6% (inactive)
CC(=O)CC(c1cccs1)c1c(-c2ccccc2)[nH]c2ccccc12 (stereo unspecified) | 92.2% (inactive)
Cc1oc2nc[nH]c(=O)c2c1C(=O)/C=C/c1ccc(Br)cc1 | 9.43% (active)

Compound | growth
C=C1C(=O)O[C@H]2[C@H]1CC/C(COC(=O)CSCC(=O)OC/C1=C/CC[C@@]3(C)O[C@H]3[C@H]3OC(=O)C(=C)[C@@H]3CC1)=C\CC[C@@]1(C)O[C@@H]21 | 23.4% (inactive)
N#Cc1c(-c2ccc(Cl)cc2)nc(NCCO)[nH]c1=O | 95.3% (inactive)
Cc1cc(-c2cc(C)c(N)cc2C)c(C)cc1N | 80.7% (inactive)
CCCCCCCCCCCCCCCCCCOc1ccccc1CC(=O)OCC[N+](CC)(CC)CC | 12.9% (inactive)
FC(F)(F)c1cc(Nc2ccc3c(OCCCN4CCOCC4)cccc3n2)ccc1Cl | 17.9% (inactive)
COc1cc2cc(Oc3ccc(NC(=O)Nc4cccc(C(F)(F)F)c4)cc3)c(C)nc2cc1OCCN1CCOCC1 | 9.35% (active)
Cc1nc(NC(=O)COc2ccc(/C=C3\Cc4ccc(Cl)cc4C3=O)cc2)sc1C | 88.6% (inactive)
CCc1nnc(NC(=O)c2nnn(-c3ccccc3)c2-c2ccco2)s1 | 78.6% (inactive)
COc1cc(C(=O)c2cc(C)c3[nH]c4ccc(C)cc4c3c2C)cc(OC)c1OC | 11.6% (inactive)
O=c1c2cc(F)ccc2sc2c(NCCN3CCOCC3)nc3ccccc3c12 | 76.9% (inactive)
CC(=O)OC[C@H]1OC(Sc2sc(C(=O)c3ccc(Br)cc3)c(N)c2-c2nc3ccccc3s2)[C@H](OC(C)=O)[C@@H](OC(C)=O)[C@H]1OC(C)=O (stereo partly specified) | 94.6% (inactive)
C[N+]1=C(/C=C/c2ccc(O)c3ncccc23)C(C)(C)c2ccccc21 | 13.7% (inactive)
CC(C)c1cc(C(C)C)c(S(=O)(=O)Oc2ccc(NC(=O)c3ccc(Cl)cc3)cc2)c(C(C)C)c1 | 16.3% (inactive)
CCOc1c(B(O)O)cccc1-c1nc2ccc3[nH]ncc3c2c2c1CCCC2 | 59.4% (inactive)
CC1=C([Se]CC(OC(=O)[C@@H](CSSC(C)(C)C)NC(=O)OC(C)(C)C)C(=O)NC(C)(C)C)C(=O)c2ccccc2C1=O (stereo partly specified) | -25.9% (active)
CNC(=O)c1[nH]cc(-c2ccccc2)c1-c1cc(OC)c2c(c1OC)OCO2 | 99.9% (inactive)
C=C(C)C1CCC2(C)OC2C1 (stereo unspecified) | 105% (inactive)
CSc1ncccc1C(=O)OCC(=O)Nc1oc(C)c2c(C)n[nH]c(=O)c12 | 84% (inactive)
Oc1ccc(CCl)c2cccnc12 | 5.57% (active)

Reference: PubChem BioAssay (NCI)
